# The list is not random: actives were taken first. Their share in the collection is about 5%.
# AHR act: AHR activators, primary screen, cell-based, luminescence, luciferase reporter, human; activation, % at 5 µM; AHR-responsive luciferase reporter cells; Aryl hydrocarbon receptor (Homo sapiens), P35869; 320,000 tested, 2.5% active; in the data active = activation above about 47%
# EBI2 block: EBI2 receptor antagonists, beta-arrestin recruitment, primary screen, cell-based, luminescence, 7a,25-OHC stimulation, uHTS; 360,000 tested, 0.81% active; inhibition, % at 5 µM; AID 651636, 2012; 7a,25-OHC stimulated; in the data active = inhibition above about 38%;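 note: enzyme fragment complementation signal reports receptor beta-arrestin coupling in cells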
# SENP6 block: SENP6 protease inhibitors, primary screen, biochemical, luminescence, uHTS; inhibition, % at 10 µM; 330,000 tested, 1.8% active; Recombinant SENP6 catalytic domain, aminoluciferin luminescence; Sentrin-specific protease 6 (Homo sapiens), Q9GZR1;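 active = inhibition above about 50% at the single tested dose, limit read from the data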
# Target sequence (Q9GZR1 628-1112 limits assumed): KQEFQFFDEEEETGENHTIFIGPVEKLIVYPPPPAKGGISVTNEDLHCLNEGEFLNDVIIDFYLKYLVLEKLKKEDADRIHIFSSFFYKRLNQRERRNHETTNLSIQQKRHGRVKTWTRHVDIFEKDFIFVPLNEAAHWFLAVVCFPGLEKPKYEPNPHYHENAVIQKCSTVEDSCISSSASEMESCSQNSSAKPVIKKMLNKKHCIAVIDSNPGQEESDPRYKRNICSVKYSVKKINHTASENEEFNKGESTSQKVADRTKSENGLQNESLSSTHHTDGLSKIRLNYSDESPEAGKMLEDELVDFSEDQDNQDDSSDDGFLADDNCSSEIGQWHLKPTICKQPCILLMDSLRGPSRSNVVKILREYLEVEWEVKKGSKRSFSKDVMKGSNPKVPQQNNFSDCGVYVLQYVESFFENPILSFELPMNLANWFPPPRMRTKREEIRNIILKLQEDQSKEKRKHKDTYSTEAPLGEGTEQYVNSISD
# SENP8 block-1: SENP8 protease inhibitors, primary screen, biochemical, luminescence. inhibition, % at 10 µM. Sentrin-specific protease 8 (Homo sapiens), Q96LD8. 330,000 tested, 1.2% active. purified SENP8, Z-RLRGG-aminoluciferin cleavage; in the data active = inhibition above about 50%
# SENP8 block-2: human SENP8 protease inhibitors, primary screen, biochemical, fluorescence, Nedd8 protein substrate, uHTS; Sentrin-specific protease 8 (Homo sapiens), Q96LD8; recombinant SENP8; inhibition, % at 20 µM; 360,000 tested, 0.64% active; AID 602440, 2012; in the data active = inhibition mostly above about 40%, no sharp cut-off; inactive = mostly below about 27%
# SENP7 inh: SENP7 protease inhibitors, primary screen, biochemical, luminescence, uHTS | inhibition, % at 5 µM | Sentrin-specific protease 7 (Homo sapiens), Q9BQF6 | recombinant SENP7, Z-RLRGG-aminoluciferin luminescence, 40 min | AID 434973, 2010 | 330,000 tested, 1.5% active;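 active = inhibition above about 50% at the single test dose, limit read from the data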
# Hits are given with their value; . = inactive; / = no result given.
SMILES,AHR act,EBI2 block,SENP6 block,SENP8 block-1,SENP8 block-2,SENP7 inh
Cc1ccc(S(=O)(=O)/N=C2\C=C(NS(=O)(=O)c3ccccc3)C(=O)c3ccccc32)c(C)c1,/,.,/,/,50,/
CCN=c1scc(-c2ccccc2)n1/N=C/c1ccccn1,.,.,63,.,.,52
O=C(O)CC(c1ccc(F)cc1F)N1Cc2ccccc2C1=O (stereo unspecified),.,.,.,.,.,.
O=C(CCC(=O)N1CCCC1)Nc1ccc(Cl)c(Cl)c1,.,.,.,.,.,.
COc1ccc(-c2[nH]c(-c3cccc(OC)c3)nc2SCC(=O)NC2CCCC2)cc1,65,.,.,.,.,.
OC1c2c(F)cccc2N=C2CCCCCN21 (stereo unspecified),/,.,/,/,.,/
Cc1ccc(NC2CCCN(C(=O)CCc3scnc3C)C2)cc1C (stereo unspecified),50,.,.,.,.,.
N#C/C(=N\Nc1ccc(Br)cc1)C(=N)N1CCOCC1,56,.,.,.,.,.
Cc1ccc(C(=O)Nc2cccnc2)cc1S(=O)(=O)N1CCCCCC1,77,.,.,.,.,.
Cc1c(NC(=O)c2ccc3nsnc3c2)cccc1[N+](=O)[O-],52,.,.,.,.,.
O=C(CN1CCN(C(=O)c2ccccc2F)CC1)Nc1ccc(Br)cc1,56,.,.,.,.,.
Cc1cc(C)cc(OCc2nc3ncc(Br)cc3[nH]2)c1,69,.,.,.,.,.
CC(/C=C/C=C/c1ccccc1)=N/NC(=O)CNc1ccc(C)cc1,.,.,.,.,.,.
N#CC(C#N)=C1C=CC=CN1/C(=C\c1ccco1)C(=O)c1ccc(-c2ccccc2)cc1,.,.,/,/,.,/
COc1ccccc1NC(=O)CC(=O)Nc1ccccc1OC,69,.,.,.,.,.
Clc1ccc(-c2nc(NCCN3CCOCC3)c3ccccc3n2)cc1,63.2,.,.,.,.,.
COc1ccccc1CNC(=O)CN(C)S(=O)(=O)c1ccc2c(c1)n(C)c(=O)c(=O)n2C,.,.,.,.,.,.
CCCCC(=O)Nc1ccc(NC(=O)c2ccc(C)c([N+](=O)[O-])c2)cc1OC,71.9,.,.,.,.,.
O=C(Cn1cnc2ccccc21)N/N=C/c1cccc([N+](=O)[O-])c1,.,.,.,.,.,.
CCCCn1nnnc1C(c1cc2ccccc2o1)N1CCOCC1 (stereo unspecified),/,.,/,/,.,/
O=C1C(=O)c2ccccc2C([O-])=C1[n+]1ccccc1,.,.,.,.,59,.
N#CCc1nn(-c2ccc(Cl)cc2)c(N)c1C#N,64,.,.,.,.,.
N#C/C(=C/c1ccc(Sc2nc3ccccc3[nH]2)o1)c1cccc(F)c1,.,.,.,.,.,.
CN1N=C2c3ccccc3CCC2C1c1ccc(F)cc1 (stereo unspecified),76,.,.,.,.,.
COc1ccc(C(=O)CSc2nccn2C)cc1,.,.,.,.,.,.
SMILES,AHR act,EBI2 block,SENP6 block,SENP8 block-1,SENP8 block-2,SENP7 inh
CCN(CC)S(=O)(=O)c1ccc(N=N/C(C(C)=O)=C(/C)O)cc1,.,.,.,.,.,.
COc1ccccc1-c1cnc(C(O)c2ccc(C(C)(C)C)cc2)[nH]1 (stereo unspecified),/,.,/,/,.,/
N#C/C(=N\Nc1ccc(S(=O)(=O)N2CCc3ccccc32)cc1)C(N)=S,.,.,.,.,41,.
O=C(N/N=C/c1cccc(OCC(=O)N2CCCC2)c1)C(=O)Nc1ccccc1F,.,.,.,.,.,.
CC(C)C(=O)Nc1ccc2oc(-c3cc(F)c(F)cc3Cl)nc2c1,.,.,.,.,.,.
COc1cc(NC(=O)CSc2ncnc3sc4c(c23)CCC(C)C4)c(C(=O)O)cc1OC (stereo unspecified),.,.,.,.,.,.
C=CCn1c(SCC(=O)NC2CCCC2)nc2c([nH]c3ccccc32)c1=O,63,.,.,.,.,.
CCOc1ccc(NC(=O)CN(C)CC(=O)Nc2cc(Cl)ccc2C#N)cc1OCC,55,.,.,.,.,.
CC1(C)C/C(=N\NC(=S)Nc2ccccc2F)c2cc(O)ccc2O1,60,.,.,.,.,.
O=C(Nc1ccccc1)Nc1cccc(C(F)(F)F)c1,.,.,.,.,.,.
COc1ccc(Cl)cc1NC(=O)C1CCN(S(C)(=O)=O)CC1,.,.,.,.,.,.
Cc1ccc(S(=O)(=O)N2CCN(Cc3nc4ccccc4[nH]3)CC2)cc1C,.,.,.,.,.,.
COc1ccc(Cl)c2sc(N(CCN(C)C)C(=O)c3ccc4c(c3)OCCO4)nc12,.,.,.,.,.,.
O=C(NNC(=O)c1ccc2c(=O)n3c(nc2c1)CCC3)c1ccc(Cl)cc1,.,.,.,.,.,.
O=C(Cc1ccc(Cl)cc1Cl)Nc1cccc(S(=O)(=O)Nc2ccccc2F)c1,.,.,.,.,.,.
Cc1ccc2c(c1)c1c3n2CCN(C=O)C3CCC1 (stereo unspecified),53,.,.,.,.,.
Cc1cc(NC2CCCC2)n2nc(C)c(-c3ccccc3)c2n1,.,.,.,.,.,.
CCOC(=O)N1CCN(C(=O)CSc2nc3c([nH]c4ccccc43)c(=O)n2C)CC1,51,.,.,.,.,.
Cc1ccsc1/C=N/Nc1nc(Cl)c(Cl)cc1Cl,63,.,.,.,.,.
O=C1NC(=O)/C(=C\c2ccccc2OCc2ccc([N+](=O)[O-])cc2)N1,72,.,.,.,.,.
C[C@@H]1COc2cc(N3CC[C@H](O)C3)ccc2S(=O)(=O)N1,/,.,/,/,.,/
CC(=O)c1cccc(NC(=O)c2csc3c2CCCCC3)c1,.,.,.,.,.,.
S=C(N/N=C/c1ccc(Cl)cc1)N1CCOCC1,71,.,.,.,.,.
COc1ccc(-c2noc(CNC(=O)c3ccoc3C)n2)cc1OC,.,.,.,.,.,.
Cc1cc2ncn(-c3ncccc3[N+](=O)[O-])c2cc1C,48,.,.,.,.,.
Cn1c(O)c(C2=c3ccccc3=NC2=O)sc1=Nc1ccc(Cl)cc1,56,.,.,.,.,.
Cc1c(=O)n(OCc2ccccn2)c2ccccc2[n+]1[O-],52,.,.,.,.,.
